Data taken from PubChem BioAssay (NCATS).
Where “and” joins values, the source holds several entries; their conditions need not be identical. Identical values can stand only once. Records with an inconclusive call do not appear. Calls of active or inactive are those of the source. The call rests on the fitted dose curve; in most records, active means well fitted cell-killing curve with a large enough effect; inconclusive means small, poorly fitted or top-dose-only effect; inactive means no such curve, though single readings can be large or run the other way.

Assay: qHTS of pediatric cancer cell lines to identify multiple opportunities for drug repurposing: Confirmatory screen for TC32 cells (AID 1347118);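 further: cells exposed to compound for 48 h before the read; nearly all actives have a fitted effect of over 65% in size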
Details: TC32 Ewing sarcoma cells viability qHTS; series mostly up to 45.9 µM
From the text: Drug repurposing or repositioning has been offered as a strategy for drug development in oncology programs. This approach has special potential for childhood cancers and other rare or orphan diseases, where the expected return on new drug development has been a disincentive to pharmaceuticals.
In this project we exploit the poly-pharmacology of drugs to discover new indications via phenotypic screening of a panel of 19 well-characterized cell lines derived from solid tumors seen in children and adolescents. The goal is to identify approved drugs with previously unrecognized anticancer properties that has the potential to reveal new mechanisms and biological processes involved in carcinogenesis or drug resistance. We employed a titration-based paradigm (quantitative high-throughput screening or qHTS), where all compounds were tested at multiple concentrations for their effect on cell viability. Concentration-response curves (CRCs) were derived directly from the primary screen, and both potency and efficacy values were used to identify compounds with robust bioactivity profiles. We screened the NIH Chemical Genomics Center (NCGC) Pharmaceutical Collection (NPC) and Mechanism Interrogation Plate (MIPE) small molecule collections of approved and investigational compounds against these cell lines; and measured metabolically active cells after 48 hours of compound treatment as a proxy for cell viability.
Assay Submitter: Nathalia J. Martinez, National Center for Advancing Translational Sciences, National Institutes of Health, Rockville, MD, USA; email: natalia.martinez@nih.gov
[1] Shen, M et al. Quantitative high-throughput phenotypic screening of pediatric cancer cell lines identifies multiple opportunities for drug repurposing. Oncotarget 2017 Dec 19;9(4):4758-4772. PMID 29435139.
The cells were obtained from University of North Carolina (UNC), Pediatric Preclinical Testing Program (PPT), and Coriell Institute (CI).
qHTS cell viability assay:
Cells were assayed in growth media at a density of 500-1,000 cells/well. Five microliters of cells were dispensed into 1,536-well, white, solid-bottom, TC-treated plates (Greiner Bio One) using a multidrop dispenser and incubated at 37 degrees C, 5% CO2, under a humidified atmosphere for 5 hours. Twenty-three nanoliters of compounds and controls (neutral control DMSO or positive control bortezomib at final concentration of 2.3 uM) were subsequently transferred by Kalypsys pintool. For primary screens, the MIPE collection was tested at 11-point dilutions (final concentrations range from 0.78 nM to 46 µM) and the NPC collection at 8-point dilutions (final concentrations range from 0.59 nM to 46 µM). Compounds tested in follow-up screens were assayed at 11-point dilutions. Cells were incubated for 48 hours, followed by addition of 3 uL of CellTiter-Glo (Promega). After a 15min incubation at room temperature, samples were analyzed for luminescence intensity using a ViewLux High-throughput CCD imager equipped with clear filters.
Potency means the concentration at half of the fitted maximal effect.

Structure (SMILES) | Potency
COc1ccc(-c2ccc3cc(C(=O)O)ccc3c2)cc1C12CC3CC(CC(C3)C1)C2 | 2.08 µM (active)
CCC(=O)O[C@]1(C(=O)CCl)[C@@H](C)C[C@H]2[C@@H]3CCC4=CC(=O)C=C[C@]4(C)[C@@]3(F)[C@@H](O)C[C@@]21C | inactive
CN(C)c1ccc(C(=C2C=CC(=[N+](C)C)C=C2)c2ccc(N(C)C)cc2)cc1 | 0.928 µM (active)
COC(=O)Nc1nc2ccc(S(=O)c3ccccc3)cc2[nH]1 (centres undefined) | 1.04 µM (active)
COc1cc2c(Nc3ccc(Br)cc3F)ncnc2cc1OCC1CCN(C)CC1 | inactive
S=P(N1CC1)(N1CC1)N1CC1 | 4.14 µM (active)
O=S(=O)(O)CCS | inactive
CC(C)C[C@H](NC(=O)[C@H](CCc1ccccc1)NC(=O)CN1CCOCC1)C(=O)N[C@@H](Cc1ccccc1)C(=O)N[C@@H](CC(C)C)C(=O)[C@@]1(C)CO1 | 0.0233 µM (active)
Oc1c(Cl)cc(Cl)c2cccnc12 | 8.27 µM (active)
CCC(=O)O[C@]1(C(=O)SCF)[C@H](C)C[C@H]2[C@@H]3C[C@H](F)C4=CC(=O)C=C[C@]4(C)[C@@]3(F)[C@@H](O)C[C@@]21C | inactive
COc1cc(NCc2ccc3nc(N)nc(N)c3c2C)cc(OC)c1OC | 0.585 µM (active)
CNCC[C@H](Oc1cccc2ccccc12)c1cccs1 | 7.37 µM (active)
CN1CCCC(n2nc(Cc3ccc(Cl)cc3)c3ccccc3c2=O)CC1 (centres undefined) | 26.1 µM (active)
COC(=O)Nc1nc2ccc(Sc3ccccc3)cc2[nH]1 | 0.827 µM (active)
CO[C@@]12[C@H](COC(N)=O)C3=C(C(=O)C(C)=C(N)C3=O)N1C[C@@H]1N[C@@H]12 | 0.465 µM (active)
CC(C)NCC(O)c1ccc(NS(C)(=O)=O)cc1 (centres undefined) | inactive
CC(C)(C)C(=O)OCOP(=O)(COCCn1cnc2c(N)ncnc21)OCOC(=O)C(C)(C)C | 1.17 µM (active)
Nc1nc(F)nc2c1ncn2[C@@H]1O[C@H](CO)[C@@H](O)[C@@H]1O | 18.5 µM (active) and 737 nM (active)
CC1CC2C3CCC4=CC(=O)C=C[C@]4(C)[C@@]3(F)[C@@H](O)C[C@]2(C)[C@@]1(O)C(=O)CO (some centres undefined) | inactive
CNC(=O)c1cc(Oc2ccc(NC(=O)Nc3ccc(Cl)c(C(F)(F)F)c3)cc2)ccn1 | 18.5 µM (active)

Structure (SMILES) | Potency
COc1cc2nc(N3CCCN(C)CC3)nc(NC3CCN(Cc4ccccc4)CC3)c2cc1OC | 11.7 µM (active)
COC(=O)Nc1nc2ccc(C(=O)c3ccccc3)cc2[nH]1 | 0.369 µM (active)
Nc1nc(=S)c2[nH]cnc2[nH]1 | 1.17 µM (active) and 737 nM (active)
COc1cc([C@@H]2c3cc4c(cc3[C@H](O)[C@H]3COC(=O)[C@H]23)OCO4)cc(OC)c1OC | 0.0737 µM (active)
Nc1nc(N)c2nc(CNc3ccc(C(=O)NC(CCC(=O)O)C(=O)O)cc3)cnc2n1 (centres undefined) | 0.329 µM (active)
O=NN(CCCl)C(=O)NC1CCCCC1 | inactive
NC(=O)c1cccnc1 | 16.5 µM (active)
Cn1nnc2c(C(N)=O)ncn2c1=O | inactive
CNS(=O)(=O)CCc1ccc2[nH]cc(C3CCN(C)CC3)c2c1 | 13.1 µM (active)
CCOC(=O)[C@H](CCc1ccccc1)N[C@H]1CS[C@H](c2cccs2)CN(CC(=O)O)C1=O | 8.27 µM (active)
CC(C)(C#N)c1cc(Cn2cncn2)cc(C(C)(C)C#N)c1 | inactive
COc1nc(N)nc2c1ncn2[C@@H]1O[C@H](CO)[C@@H](O)[C@@H]1O | 3.69 µM (active)
O=C(NCC1CN(c2ccc(N3CCOCC3=O)cc2)C(=O)O1)c1ccc(Cl)s1 (centres undefined) | 2.61 µM (active)
CS(=O)(=O)c1ccc([C@@H](O)[C@@H](CO)NC(=O)C(Cl)Cl)cc1 | inactive
C[C@@H]1C[C@H]2[C@@H]3CCC4=CC(=O)C=C[C@]4(C)[C@@]3(Cl)[C@@H](O)C[C@]2(C)[C@@]1(OC(=O)c1ccco1)C(=O)CCl | 0.928 µM (active)
CC(=O)[C@H]1CC[C@H]2[C@@H]3CCC4=CC(=O)CC[C@]4(C)[C@H]3CC[C@]12C | 5.22 µM (active)
Nc1[nH]c(=O)ncc1F | inactive
CCc1c2c(nc3ccc(OC(=O)N4CCC(N5CCCCC5)CC4)cc13)-c1cc3c(c(=O)n1C2)COC(=O)[C@]3(O)CC | 0.465 µM (active)
C[C@@H](CN1CC(=O)NC(=O)C1)N1CC(=O)NC(=O)C1 | inactive
